“And” between values parts separate entries of the source, which are not always exact repeats. Equal values may be shown once. Inconclusive results are not listed. The source holds several records for some structures; these can differ, active in one and inactive in another. The source made the active and inactive calls. Unless noted, calls follow the shape of the dose curve; as a rule, active = well fitted curve in the direction sought with a large enough effect in the repeat runs; inconclusive = weak or mixed curves; inactive = no such curve, though single readings can be large; an effect the other way counts as inactive or inconclusive.
What was measured:
[1] = target: Thyrotropin receptor (Homo sapiens) (UniProt P16473); experiment: qHTS assay to identify small molecule antagonists of the thyroid stimulating hormone receptor (TSHR) signaling pathway (AID 1259385; calls by dose curve; also: nearly all actives have a fitted effect of over 20% in size)
Method in brief: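 TSHR-HEK293 cells were plated and held 18 h at 37C/5% CO2, then given compound plus Ro20-1724 and stimulated with TSH at 1.5 ng/mL final. After 30 min at room temperature, cAMP was detected with cAMP-d2/anti-cAMP-cryptate (1 h) by fluorescence.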

[2] = qHTS assay to identify small molecule agonists of the estrogen receptor alpha (ER-alpha) signaling pathway in the presence of an antagonist - cell viability counter screen (AID 1259386);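 also: series mostly up to about 92 µM; cells exposed to compounds for 22 h at 37 °C before the viability read; nearly all actives have a fitted effect of over 30% in size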
Method in brief: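 Steps: 5-day stripped-FBS culture; seed and incubate 24hr; add ICI-182,780 (10.0nM final); pin 15-point compound titration; incubate 22hr at 37C; add CellTiter-Fluor at 21hr; read fluorescence.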

[3] = target: Progesterone receptor (Homo sapiens) (UniProt P06401); experiment: qHTS assay to identify small molecule agonists of the progesterone receptor (PR) signaling pathway (AID 1346784; calls by dose curve; also: nearly all actives have a fitted effect of over 30% in size; also: potency is read from the fitted curve at half-maximal effect)
Method in brief: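 The screen uses PR-UAS-bla HEK 293T cells in charcoal-stripped serum (2%). Compounds are applied for 16 hr at 37C after a 6 hr pre-incubation, and reporter activity is detected with a FRET beta-lactamase substrate after 2 hr at room temperature.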

[4] = target: Progesterone receptor (Homo sapiens) (UniProt P06401); experiment: qHTS assay to identify small molecule antagonists of the progesterone receptor (PR) signaling pathway (AID 1346795; active = well fitted inhibition curve with a large enough effect in the signal ratio in the repeat runs, not every such curve was filed as active; the % refers to the signal ratio; also: potency is read from the fitted curve at half-maximal effect)
Method in brief: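 After 6 hr plating at 37C in 2% stripped-serum medium, PR-UAS-bla HEK293T cells got compounds, then 1 nM R5020. Sixteen hours later, LiveBLAzer substrate was applied for 2 hr at room temperature and fluorescence was recorded.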

[5] = qHTS assay to identify small molecule antagonists of the progesterone receptor (PR) signaling pathway - cell viability counter screen (AID 1346798); also: series mostly up to about 92 µM; nearly all actives have a fitted effect of over 50% in size
Method in brief: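 Viability was determined by ATP-based luminescence (CellTiter-Glo) in PR-UAS-bla HEK293T cells cultured in 2% charcoal-stripped serum and incubated 16 hr with compounds under R5020 stimulation.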

[6] = qHTS assay to identify small molecule agonists of the progesterone receptor (PR) signaling pathway - cell viability counter screen (AID 1346799; calls by dose curve; also: nearly all actives have a fitted effect of over 45% in size)
Method in brief: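 Viability was scored by ATP luminescence (CellTiter-Glo, 30 min, room temperature) in the same wells used for the reporter readout, after 16 hr compound exposure of PR-UAS-bla HEK293T cells.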

[7] = qHTS assay to identify small molecule antagonists of the TGF-beta/Smad signaling pathway - cell viability counter screen (AID 1346824); also: nearly all actives have a fitted effect of over 50% in size
Method in brief: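 SBE-bla HEK 293T cells were plated overnight at 37 C, then given compounds in DMSO plus TGF-beta1 (added as 0.25 ng/mL solution) for 5 hr. After the bla read, CellTiter-Glo was added to the same wells and luminescence read after 30 min at room temperature.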

[8] = qHTS assay to identify small molecule agonists of the TGF-beta/Smad signaling pathway - cell viability counter screen (AID 1346829); also: top concentration of the series differs between compounds; nearly all actives have a fitted effect of over 45% in size
Method in brief: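 Cytotoxicity counter screen: CellTiter-Glo luminescence (30 min, room temperature) measured in the SBE-bla HEK 293T reporter wells after 5 hr compound treatment at 37 C and the 2 hr substrate step.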

[9] = qHTS assay to identify small molecule agonists of the TGF-beta/Smad signaling pathway (AID 1346859; active = well fitted activation curve with a large enough effect in the signal ratio in the repeat runs, not every such curve was filed as active; the % refers to the signal ratio; also: series mostly up to about 77 µM)
Method in brief: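 Dual-wavelength fluorescence (460/530 nm emission) quantified beta-lactamase expression under the Smad binding element in HEK 293T cells following 5 hr compound treatment at 37 C.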

[10] = target: Thyrotropin-releasing hormone receptor (Homo sapiens) (UniProt P34981); experiment: qHTS assay to identify small molecule antagonists of the thyrotropin-releasing hormone receptor (TRHR) signaling pathway (AID 1346877; active = well fitted inhibition curve with a large enough effect in the repeat runs, not every such curve was filed as active; also: series mostly up to about 51 µM)
Method in brief: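 Human TRHR in HEK293 cells; inhibition of the intracellular calcium rise triggered by 1 nM TRH was followed by fluorescence over 3 min. Compounds were run at 15 concentrations, three replicates each.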

[11] = target: Thyrotropin-releasing hormone receptor (Homo sapiens) (UniProt P34981); experiment: qHTS assay to identify small molecule agonists of the thyrotropin-releasing hormone receptor (TRHR) signaling pathway (AID 1346891; calls by dose curve;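 also: HEK293 cells expressing TRHR with calcium dye readout; series mostly up to about 58 µM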)
Method in brief: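 Kinetic fluorescence (3 min, 1 s intervals) reported intracellular calcium after compound transfer onto TRHR-Hek293 cells pre-loaded with dye for 2 h at 37 °C.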

[12] = Human pregnane X receptor (PXR) small molecule agonists, qHTS cell viability counter screen (AID 1346977); also: nearly all actives have a fitted effect of over 50% in size; also: potency is read from the fitted curve at half-maximal effect
Method in brief: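 HepG2 cells stably carrying the PXR-Luc reporter are cultured with 5% charcoal-stripped FBS and treated with compounds for 24hr. CellTiter-Fluor is added at 23hr and fluorescence is read after 1hr.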

[13] = Caspase-3/7 induction in HepG2 cells by small molecules, qHTS assay (AID 1346978); also: nearly all actives have a fitted effect of over 15% in size
Method in brief: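 Wild-type HepG2 cells (2,000/well) were settled 5 h at 37 C, 5% CO2, then exposed to compounds in DMSO for 17 h. Caspase-3/7 activity was read by luminescence 30 min after adding Caspase-Glo 3/7 reagent at room temperature.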

[14] = Caspase-3/7 induction in CHO-K1 cells by small molecules, qHTS assay (AID 1346980); also: nearly all actives have a fitted effect of over 15% in size
Method in brief: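 Wild-type cells were seeded at 1,500 per well and settled 5 hr at 37 C, 5% CO2, then exposed to DMSO-dissolved compounds for 17 hr. Caspase-Glo 3/7 reagent was added, and luminescence was read after 30min at room temperature.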

[15] = Caspase-3/7 induction in HepG2 cells by small molecules, qHTS cell viability counter screen (AID 1346981); also: series mostly up to about 92 µM; nearly all actives have a fitted effect of over 30% in size
Method in brief: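 The parent HepG2 line is plated at 2,000 cells per well and rested 5 hr before compound pinning from DMSO stocks. Following a 16-hr treatment at 37 C, a fluorogenic live-cell substrate (CellTiter-Fluor) reports viability after 1 hr.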

[16] = target: Nuclear receptor subfamily 1 group I member 2 (Homo sapiens) (UniProt O75469); experiment: Human pregnane X receptor (PXR) small molecule agonists, qHTS assay (AID 1346982); also: nearly all actives have a fitted effect of over 35% in size; also: potency is read from the fitted curve at half-maximal effect
Method in brief: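 After plating in 5% charcoal-stripped FBS and a 5 hr rest, PXR-Luc HepG2 cells received compounds in DMSO. Following 24 hr at 37 C, ONE-Glo was added and light output read.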

[17] = Caspase-3/7 induction in CHO-K1 cells by small molecules, qHTS cell viability counter screen (AID 1346979); also: nearly all actives have a fitted effect of over 35% in size; also: potency is read from the fitted curve at half-maximal effect
Method in brief: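 Seeding: 1,500 CHO-K1 cells/well. Rest: 5hr, 37C. Treatment: compounds in DMSO, 16hr. Read: CellTiter-Fluor, 1hr, fluorescence.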

[18] = target: Nuclear receptor subfamily 1 group I member 2 (Rattus norvegicus) (UniProt Q9R1A7); experiment: Rat pregnane X receptor (rPXR) activation by small molecules, qHTS assay (AID 1346983); conditions: rPXR luciferase reporter cells, One-Glo luminescence, 24 h; stronger effect = higher value; also: nearly all actives have a fitted effect of over 20% in size
Method in brief: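 Cell-based rPXR luciferase reporter assay, 2,000 cells per well, rested 5hr at 37 C before compound addition in DMSO, then 24 hr at 37 C. One-Glo reagent was added and luminescence read after 30 min at room temperature.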

[19] = target: Nuclear receptor subfamily 1 group I member 2 (Homo sapiens) (UniProt O75469); experiment: CYP3A4 induction through human pregnane X receptor (PXR) by small molecules, qHTS assay (AID 1346984); also: nearly all actives have a fitted effect of over 40% in size
Method in brief: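 Human PXR activation is tracked via CYP3A4 promoter-luciferase in DPX-2 (HepG2) cells. Compounds treat cells for 24hr at 37C, and luminescence is read after One-Glo.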

[20] = target: Nuclear receptor subfamily 1 group I member 2 (Homo sapiens) (UniProt O75469); experiment: Human pregnane X receptor (PXR) activation by small molecules, qHTS assay (AID 1346985); also: nearly all actives have a fitted effect of over 40% in size
Method in brief: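 DPX-2 cells (HepG2 co-transfected with a PXR response element and a CYP3A4-promoter luciferase construct) were seeded at 2,000 per well, rested 5 hr at 37C, then exposed to DMSO-dissolved compounds for 24 hr. Activation was read as luciferase luminescence.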
% is scaled to controls: 0 for no effect and ±100 for the full control effect.

Sequence of Progesterone receptor (Homo sapiens) (P06401 whole entry, looked up): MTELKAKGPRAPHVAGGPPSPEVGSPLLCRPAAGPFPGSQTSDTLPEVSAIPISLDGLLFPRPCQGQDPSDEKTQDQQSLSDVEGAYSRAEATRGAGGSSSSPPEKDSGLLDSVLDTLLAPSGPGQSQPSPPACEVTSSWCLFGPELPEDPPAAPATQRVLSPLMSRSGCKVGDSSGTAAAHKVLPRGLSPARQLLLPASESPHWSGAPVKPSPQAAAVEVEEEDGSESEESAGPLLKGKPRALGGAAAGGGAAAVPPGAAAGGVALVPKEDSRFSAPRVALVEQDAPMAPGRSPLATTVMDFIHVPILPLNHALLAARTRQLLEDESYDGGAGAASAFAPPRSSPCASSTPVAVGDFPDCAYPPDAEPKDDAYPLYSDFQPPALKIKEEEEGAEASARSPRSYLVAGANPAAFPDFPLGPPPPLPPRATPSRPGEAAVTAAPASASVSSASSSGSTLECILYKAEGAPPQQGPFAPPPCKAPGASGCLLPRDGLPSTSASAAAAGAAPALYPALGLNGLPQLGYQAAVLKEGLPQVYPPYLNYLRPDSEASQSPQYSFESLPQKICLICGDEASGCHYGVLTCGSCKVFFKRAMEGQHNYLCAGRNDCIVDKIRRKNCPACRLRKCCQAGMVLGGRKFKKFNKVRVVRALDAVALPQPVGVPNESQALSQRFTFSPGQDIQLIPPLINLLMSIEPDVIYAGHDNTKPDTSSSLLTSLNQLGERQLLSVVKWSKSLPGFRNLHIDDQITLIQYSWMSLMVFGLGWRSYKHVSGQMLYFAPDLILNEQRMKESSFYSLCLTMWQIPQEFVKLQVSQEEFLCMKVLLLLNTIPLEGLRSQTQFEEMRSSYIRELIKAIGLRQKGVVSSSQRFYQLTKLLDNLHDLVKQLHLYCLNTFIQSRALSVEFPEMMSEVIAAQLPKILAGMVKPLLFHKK
Sequence of Thyrotropin-releasing hormone receptor (Homo sapiens) (P34981 whole entry, looked up): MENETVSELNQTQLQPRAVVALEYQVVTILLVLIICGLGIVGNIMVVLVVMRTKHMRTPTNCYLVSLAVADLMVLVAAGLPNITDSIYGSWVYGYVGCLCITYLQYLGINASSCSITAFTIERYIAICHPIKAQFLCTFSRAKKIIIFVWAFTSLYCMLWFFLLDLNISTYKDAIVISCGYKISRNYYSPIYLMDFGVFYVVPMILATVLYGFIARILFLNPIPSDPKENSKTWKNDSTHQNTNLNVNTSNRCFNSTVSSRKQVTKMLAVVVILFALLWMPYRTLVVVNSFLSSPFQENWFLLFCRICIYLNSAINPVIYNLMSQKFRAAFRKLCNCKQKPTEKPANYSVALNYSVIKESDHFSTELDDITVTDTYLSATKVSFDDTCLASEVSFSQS
Sequence of Nuclear receptor subfamily 1 group I member 2 (Homo sapiens) (O75469 whole entry, looked up): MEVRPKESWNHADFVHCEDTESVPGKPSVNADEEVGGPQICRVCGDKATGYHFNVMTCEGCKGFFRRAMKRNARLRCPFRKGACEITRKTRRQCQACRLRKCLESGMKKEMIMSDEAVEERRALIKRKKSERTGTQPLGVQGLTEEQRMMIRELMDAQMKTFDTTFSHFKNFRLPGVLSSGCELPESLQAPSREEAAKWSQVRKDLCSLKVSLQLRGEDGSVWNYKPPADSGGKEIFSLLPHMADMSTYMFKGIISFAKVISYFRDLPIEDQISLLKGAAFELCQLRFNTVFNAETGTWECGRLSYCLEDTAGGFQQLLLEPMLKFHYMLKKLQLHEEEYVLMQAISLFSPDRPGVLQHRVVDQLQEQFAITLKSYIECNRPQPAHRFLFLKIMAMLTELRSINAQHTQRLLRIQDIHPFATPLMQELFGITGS
Sequence of Thyrotropin receptor (Homo sapiens) (P16473 whole entry, looked up): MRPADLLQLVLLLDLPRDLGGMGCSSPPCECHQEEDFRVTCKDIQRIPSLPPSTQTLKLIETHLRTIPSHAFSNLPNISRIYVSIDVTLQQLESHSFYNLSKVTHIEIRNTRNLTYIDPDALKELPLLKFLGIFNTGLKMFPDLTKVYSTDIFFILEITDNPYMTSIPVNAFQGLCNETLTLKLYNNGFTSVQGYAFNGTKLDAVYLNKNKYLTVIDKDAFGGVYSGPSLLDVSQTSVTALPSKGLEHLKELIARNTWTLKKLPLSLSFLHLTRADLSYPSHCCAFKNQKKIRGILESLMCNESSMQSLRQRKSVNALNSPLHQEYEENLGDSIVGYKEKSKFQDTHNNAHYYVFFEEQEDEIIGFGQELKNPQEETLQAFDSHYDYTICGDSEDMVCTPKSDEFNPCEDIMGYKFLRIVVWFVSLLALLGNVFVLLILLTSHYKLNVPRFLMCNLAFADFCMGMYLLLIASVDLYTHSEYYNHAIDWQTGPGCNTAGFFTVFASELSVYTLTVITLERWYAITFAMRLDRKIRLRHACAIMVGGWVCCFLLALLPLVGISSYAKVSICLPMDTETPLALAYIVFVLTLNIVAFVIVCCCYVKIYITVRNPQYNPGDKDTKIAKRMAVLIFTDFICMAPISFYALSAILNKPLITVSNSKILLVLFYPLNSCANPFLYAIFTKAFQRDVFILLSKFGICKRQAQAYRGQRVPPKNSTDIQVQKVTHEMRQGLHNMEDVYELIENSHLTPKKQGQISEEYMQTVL
Sequence of Nuclear receptor subfamily 1 group I member 2 (Rattus norvegicus) (Q9R1A7 whole entry, looked up): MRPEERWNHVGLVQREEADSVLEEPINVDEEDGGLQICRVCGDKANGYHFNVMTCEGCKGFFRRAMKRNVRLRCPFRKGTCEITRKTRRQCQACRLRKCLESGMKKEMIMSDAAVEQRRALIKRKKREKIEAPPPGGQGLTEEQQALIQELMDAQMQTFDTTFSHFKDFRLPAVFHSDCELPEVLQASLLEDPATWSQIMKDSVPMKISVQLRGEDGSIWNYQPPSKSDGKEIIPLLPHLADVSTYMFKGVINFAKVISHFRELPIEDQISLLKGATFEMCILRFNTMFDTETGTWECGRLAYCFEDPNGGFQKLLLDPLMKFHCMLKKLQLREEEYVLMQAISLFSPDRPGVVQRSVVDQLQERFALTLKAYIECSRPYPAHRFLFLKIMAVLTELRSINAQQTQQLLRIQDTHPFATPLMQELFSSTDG

COP(=O)(OC)OC
61.6 µM (active) and inactive: Potency [16]
44.7 µM (active) and inactive: Potency [12]
inactive: outcome [1] | Potency [2] | Potency [3] | Potency [4] | Potency [5] | Potency [6] | Potency [7] | Potency [8] | outcome [9] | Potency [10] | Potency [11] | Potency [13] | Potency [14] | Potency [15]

Nc1cccnc1
inactive: outcome [1] | Potency [2] | Potency [3] | Potency [4] | Potency [5] | Potency [6] | Potency [7] | Potency [8] | outcome [9] | Potency [10] | Potency [11] | Potency [12] | Potency [13] | Potency [14] | Potency [15] | Potency [16]

C#C[C@]1(O)CC[C@H]2[C@@H]3CCC4=CC(=O)CC[C@]4(C)[C@H]3CC[C@@]21C
active: Potency [3] 0.0243 µM
inactive: outcome [1] | Potency [2] | Potency [4] | Potency [5] | Potency [6] | Potency [7] | Potency [8] | outcome [9] | Potency [10] | Potency [11] | Potency [12] | Potency [13] | Potency [17] | Potency [14] | Potency [15] | max activation [18] 11.6%

CNC(=O)N(C)c1nnc(C(C)(C)C)s1
inactive: outcome [1] | Potency [2] | Potency [3] | Potency [4] | Potency [5] | Potency [6] | Potency [7] | Potency [8] | outcome [9] | Potency [10] | Potency [11] | Potency [12] | Potency [13] | Potency [17] | Potency [14] | Potency [15]
active: Potency [16] 54.5 µM

c1ccc(N=Nc2ccccc2)cc1
inactive: outcome [1] | Potency [2] | Potency [3] | Potency [4] | Potency [5] | Potency [6] | Potency [7] | Potency [8] | outcome [9] | Potency [10] | Potency [11] | Potency [12] | Potency [13] | Potency [14] | Potency [15] | Potency [16]

N#CC(Br)Br
inactive: outcome [1] | Potency [2] | Potency [3] | Potency [4] | Potency [5] | Potency [6] | Potency [7] | Potency [8] | outcome [9] | Potency [10] | Potency [11] | Potency [12] | Potency [13] | Potency [17] | Potency [14] | Potency [15] | Potency [16]

CCN(N=O)C(N)=O
inactive: outcome [1] | Potency [2] | Potency [3] | Potency [4] | Potency [5] | Potency [6] | Potency [7] | Potency [8] | outcome [9] | Potency [10] | Potency [11] | Potency [12] | Potency [13] | Potency [14] | Potency [15] | Potency [16]

CCOP(=S)(OCC)O/N=C(\C#N)c1ccccc1
active: Potency [4] 13.3 µM | Potency [16] 30.6 µM
inactive: outcome [1] | Potency [2] | Potency [3] | Potency [5] | Potency [6] | Potency [7] | Potency [8] | outcome [9] | Potency [10] | Potency [11] | Potency [12] | Potency [13] | Potency [17] | Potency [14] | Potency [15]

CC(C)c1ccc(CO)cc1
inactive: outcome [1] | Potency [2] | Potency [3] | Potency [4] | Potency [5] | Potency [6] | Potency [7] | Potency [8] | outcome [9] | Potency [12] | Potency [13] | Potency [17] | Potency [14] | Potency [15] | Potency [16]

C=CCN(CC=C)C(=O)C(Cl)Cl
inactive: outcome [1] | Potency [2] | Potency [3] | Potency [4] | Potency [5] | Potency [6] | Potency [7] | Potency [8] | outcome [9] | Potency [10] | Potency [11] | Potency [12] | Potency [13] | Potency [17] | Potency [14] | Potency [15] | Potency [16]

Oc1ccc(-c2ccccc2)cc1
active: Potency [4] 15.4 µM | Potency [16] 60.3 µM and 54.5 µM
47.9 µM (active) and inactive: Potency [17]
inactive: outcome [1] | Potency [2] | Potency [3] | Potency [5] | Potency [6] | Potency [7] | Potency [8] | outcome [9] | Potency [10] | Potency [11] | Potency [12] | Potency [13] | Potency [14] | Potency [15]

CCN(CC)N=O
inactive: outcome [1] | Potency [2] | Potency [3] | Potency [4] | Potency [5] | Potency [6] | Potency [7] | Potency [8] | outcome [9] | Potency [10] | Potency [11] | Potency [12] | Potency [13] | Potency [14] | Potency [15] | Potency [16]

S=C1NCCN1
inactive: outcome [1] | Potency [2] | Potency [3] | Potency [4] | Potency [5] | Potency [6] | Potency [7] | Potency [8] | outcome [9] | Potency [10] | Potency [11] | Potency [12] | Potency [13] | Potency [17] | Potency [14] | Potency [15]

Nc1ccncc1
inactive: outcome [1] | Potency [2] | Potency [3] | Potency [4] | Potency [5] | Potency [6] | Potency [7] | Potency [8] | outcome [9] | Potency [10] | Potency [11] | Potency [12] | Potency [13] | Potency [17] | Potency [14] | Potency [15] | Potency [16]

NCc1cccnc1
inactive: outcome [1] | Potency [2] | Potency [3] | Potency [4] | Potency [5] | Potency [6] | Potency [7] | Potency [8] | outcome [9] | Potency [10] | Potency [11] | Potency [12] | Potency [13] | Potency [17] | Potency [14] | Potency [15] | Potency [16] | max activation [18] -2.22% | outcome [19] | outcome [20]

Source: PubChem BioAssay (Tox21)
